From PubChem BioAssay (NCI) come the findings set out here.

About 83,000 compounds went through this panel and 20% of them were active in at least one assay; those are over-represented in the sample as a whole.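 Assay: single dose, 48 h. Readout: percent growth (0 = no net growth; negative = cell death). Active: <10.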 Values without a mark were called inactive. Active and inactive are the calls of the source.

Some test systems named below: NCI-H23 lung; NCI-H226 lung; NCI-H322M lung; HOP-62 NSCLC; NCI-H460 lung; HOP-92 NSCLC; NCI-H522 lung; A549/ATCC NSCLC; 786-0 renal; COLO 205 colon.
Common to all, as to assay: NCI-60 one-dose screen, 48 h (100 = growth as untreated, 0 = no growth, -100 = all killed)
Settings in all cases: 10 µM unless noted

Turning to `O=c1c2cc(F)ccc2sc2c(NCCN3CCCCC3)nc3ccccc3c12`, the growth in the test with NCI-H23 lung was 65.6%; with NCI-H226 lung it was 77%; in the test on NCI-H322M lung it was 70.9%; in the test with HOP-62 NSCLC, 64.4%; with NCI-H460 lung it was 18.3%; with HOP-92 NSCLC, 34.2%. The growth in the test on NCI-H522 lung was 34.2%; with A549/ATCC NSCLC, 59.1%; in the test on 786-0 renal, 41%; in the test on COLO 205 colon, 48%.
As to `Cn1ccc2c(c1=O)C(=O)c1nccc3c1c-2nc1ccccc13`, the growth in the test with NCI-H23 lung is -66.6% (active); in the test on NCI-H226 lung, 83.1%; in the test on NCI-H322M lung, 17.4%; in the test on HOP-62 NSCLC, -86.6% (active); in the test with NCI-H460 lung, -74.7% (active); with HOP-92 NSCLC it was 62.8%. In addition, the growth in the test on NCI-H522 lung is -68.5% (active); in the test with A549/ATCC NSCLC it was -87.4% (active); in the test with 786-0 renal it was -95.5% (active); in the test with COLO 205 colon, -75.5% (active).
As for `O=C(/C=C/c1ccc(Cl)nc1)c1ccc(Cl)cc1Cl`, the growth in the test with NCI-H23 lung is 105%; with NCI-H226 lung, 103%; with NCI-H322M lung, 99.8%; in the test on HOP-62 NSCLC, 106%; in the test on NCI-H460 lung it was 98%; in the test with HOP-92 NSCLC, 110%. For the same compound, the growth in the test with NCI-H522 lung was 38.7%; in the test with A549/ATCC NSCLC it was 94.4%; in the test with 786-0 renal, 86.8%; in the test on COLO 205 colon, 111%.
With `Fc1ccc(CNc2c3ccccc3nc3ccccc23)cc1F`, the growth in the test on NCI-H23 lung is 35.2%; in the test with NCI-H226 lung, 47.6%; with NCI-H322M lung, 39%; with HOP-62 NSCLC, 51.3%; in the test with NCI-H460 lung it was 14.6%; in the test on HOP-92 NSCLC it was -8.56% (active). For the same compound, the growth with NCI-H522 lung is 37%; in the test with A549/ATCC NSCLC, 29.1%; in the test on 786-0 renal, 31.4%; in the test with COLO 205 colon it was 16.1%.
For `COc1cc(/C=N/NC(=O)Cn2c(C(C)C)nc3ccccc32)ccc1O`, the growth was 94.9% in the test on NCI-H23 lung; 93.7% in the test with NCI-H226 lung; 93.5% in the test with NCI-H322M lung; 92.9% with HOP-62 NSCLC; 97.7% in the test with NCI-H460 lung; 82.3% with HOP-92 NSCLC. The growth is 92.4% in the test with NCI-H522 lung, 105% in the test with A549/ATCC NSCLC, 104% in the test on 786-0 renal and 109% in the test on COLO 205 colon.
For the compound `Cc1ccc(/C=C2\C(=O)N(C)c3ccc(S(=O)(=O)Nc4ccc(C(C)(C)C)cc4)cc32)s1`, the growth was 64.1% with NCI-H23 lung; 86% with NCI-H226 lung; 58.7% in the test with NCI-H322M lung; 31.8% with HOP-62 NSCLC; 32.1% in the test on NCI-H460 lung; 60% with HOP-92 NSCLC. Moreover, the growth is 43.4% in the test with NCI-H522 lung, 33.1% with A549/ATCC NSCLC, 40.1% in the test with 786-0 renal and 70.9% in the test on COLO 205 colon.
On to `Cc1c(C)c2c(c(C)c1OCC(=O)O)CC[C@@](C)(CCC[C@@H](C)CCC[C@@H](C)CCCC(C)C)O2`, for which the growth with NCI-H23 lung is -30.8% [50 µM] (active); in the test on NCI-H226 lung it was 2.79% [50 µM] (active); with NCI-H322M lung, 43.3% [50 µM]; in the test with HOP-62 NSCLC, 2.69% [50 µM] (active); with NCI-H460 lung it was 3.28% [50 µM] (active); with HOP-92 NSCLC, -56.6% [50 µM] (active). The growth in the test with NCI-H522 lung was -4.29% [50 µM] (active); with A549/ATCC NSCLC, -3.06% [50 µM] (active); with 786-0 renal, -46.4% [50 µM] (active); in the test on COLO 205 colon, -10.6% [50 µM] (active).
Consider `C#CCOc1nc(C)cc(C)c1C#N`, for which the growth is 95.6% in the test with NCI-H23 lung; 97% with NCI-H226 lung; 105% with NCI-H322M lung; 92.2% with HOP-62 NSCLC; 102% with NCI-H460 lung; 71.4% in the test with HOP-92 NSCLC. Also, the growth is 89.3% with NCI-H522 lung, 97.7% with A549/ATCC NSCLC, 99.6% with 786-0 renal and 111% in the test on COLO 205 colon.
For the compound `COc1cc(/C=C/C(=O)c2cccc(-n3cc(-c4ccccc4)[nH]c3=O)c2)ccc1O`, the growth in the test with NCI-H23 lung is 84.5%; in the test on NCI-H226 lung, 105%; in the test with NCI-H322M lung, 85.4%; with HOP-62 NSCLC, 129%; with NCI-H460 lung, 89.2%; in the test on HOP-92 NSCLC, 45.3%. Also, the growth is 26.2% in the test on NCI-H522 lung, 66.7% in the test on A549/ATCC NSCLC, 74% with 786-0 renal and 100% in the test on COLO 205 colon.
Consider `COc1ccccc1N1C(=O)/C(=C/C2=Cc3ccccc3OC2)SC1=S`, for which the growth in the test with NCI-H23 lung was 97.6%; in the test on NCI-H226 lung, 103%; in the test on NCI-H322M lung it was 92.6%; with HOP-62 NSCLC, 91.7%; with NCI-H460 lung, 102%; with HOP-92 NSCLC, 97.7%. The growth in the test on NCI-H522 lung was 90%; with A549/ATCC NSCLC, 95.7%; with 786-0 renal, 101%; in the test with COLO 205 colon, 109%.
For the compound `CCc1ccccc1-n1c(-c2ccc(Cl)cc2)cc(-c2ccc(Cl)cc2)c(C#N)c1=O`, the growth was 94.2% in the test on NCI-H23 lung; 97.4% in the test with NCI-H226 lung; 83.7% with NCI-H322M lung; 107% in the test on HOP-62 NSCLC; 93.9% in the test on NCI-H460 lung; 72.4% in the test on HOP-92 NSCLC. Also, the growth is 78.1% in the test with NCI-H522 lung, 94.7% in the test with A549/ATCC NSCLC, 98% in the test on 786-0 renal and 89.4% in the test on COLO 205 colon.
In the case of `O=C1NC(=Nc2ccc(Cl)cc2)S/C1=C\c1cn(-c2ccccc2)nc1-c1ccccc1`, the growth was 93.4% with NCI-H23 lung; 93.4% in the test with NCI-H226 lung; 89.5% with NCI-H322M lung; 99.6% in the test on HOP-62 NSCLC; 44.6% in the test on NCI-H460 lung; -0.936% (active) in the test on HOP-92 NSCLC. Moreover, the growth with NCI-H522 lung is 75.4%; in the test on A549/ATCC NSCLC it was 34.9%; in the test with 786-0 renal it was 85.5%; with COLO 205 colon, 96.7%.
Turning to `CCN(CC)CCn1nc2c3c(cccc3c1=O)-c1ccccc1-2`, the growth is 23.7% with NCI-H23 lung; -39.9% (active) in the test on NCI-H226 lung; 30.6% with NCI-H322M lung; 11.1% with HOP-62 NSCLC; 3.42% (active) with NCI-H460 lung; -6.84% (active) in the test on HOP-92 NSCLC. Also, the growth in the test with NCI-H522 lung was 10.8%; with A549/ATCC NSCLC it was 1.36% (active); with 786-0 renal, 33.3%; in the test with COLO 205 colon it was 15.8%.
For `CC1(C)CC(=O)CC2(C1)N=C(N)Nc1nc3ccccc3n12` (stereo not given), the growth in the test on NCI-H23 lung is 101%; with NCI-H226 lung, 95.6%; in the test with NCI-H322M lung, 117%; in the test on HOP-62 NSCLC it was 119%; in the test on NCI-H460 lung it was 111%; in the test on HOP-92 NSCLC, 87.3%. For the same compound, the growth with NCI-H522 lung was 69.6%; in the test with A549/ATCC NSCLC it was 97.9%; with 786-0 renal, 107%; with COLO 205 colon, 102%.
